Measurements: PubChem BioAssay AID602296 (Broad Institute, 2012)
The whole screen tested about 2,000 compounds, of which about 190 (9.5%) were called active. Roughly 14% stayed inconclusive and do not appear here.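 How the source made its calls: active means fitted activation curve crossing 40% at a concentration no higher than the sample's top valid tested dose; inconclusive means flat fitted curve at 30% to 70% activation, or poor curve fit; inactive means signal decrease, flat curve within 30%, or the rest.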 Not all results are given here.

experiment: sustained heat shock response element induction – cell-based, mouse, luciferase, cherry-pick, dose, confirmation (AID 602296); details: NIH3T3-HGL HSF-1 response element luciferase, 48 h; series mostly up to 26 µM;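 further: test compounds applied by themselves with no MG132 co-treatment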

outcome, inactive:
CC12CCC(=O)N1C(C(=O)Nc1cccc3ccccc13)CS2 (configuration not stated)
COc1ccc(CNCC(O)COc2ccc(C(C)(C)c3ccccc3)cc2)cc1 (configuration not stated)
COc1ccc(Cl)cc1NC(=O)CCc1nc(-c2ccccc2F)no1
Cc1ccc(-c2ccc(=O)[nH]n2)cc1
c1ccc(Cn2nnnc2C(c2cccs2)N2CCc3ccccc3C2)cc1 (configuration not stated)
COc1ccc(N/C=C(\C=C\C#N)S(=O)(=O)c2ccccc2)cc1
Cc1cccc(NC(=S)N(CCN(C)C)C(C)c2cccnc2)c1 (configuration not stated)
COCCOC(=O)C1=C(C)NC(C)=C(C(=O)OCCOC)C1/C=C/c1ccccc1OC
COc1ccc(C(=O)COC(=O)c2cccnc2SC)cc1
CCOc1ccc(S(=O)(=O)NNC(=S)Nc2ccc(Br)cc2)cc1
CCOC(=O)c1c(NC(C)=O)sc2c1CCC(C=NCCCN(CC)CC)=C2Sc1ccccc1
O=C(c1ccc(Br)cc1)N1CCCC(c2nc(-c3cccs3)no2)C1 (configuration not stated)
Cc1[nH]c2ccccc2c1CN1CCN(c2ccccn2)CC1
CCOc1ccc(NC(=O)C2CC(=O)N3CCCN=C3S2)cc1 (configuration not stated)
CCOC(=O)c1nnc(-c2ccccc2)nc1Sc1ccccc1Cl
CCC(NC(=O)/C(=C\c1ccc2c(c1)OCO2)NC(C)=O)C(=O)O (configuration not stated)
Cc1cc(NC(=O)CSc2nc3c(cc2C#N)CCC3)no1
Cc1nonc1C1CCCN1Cc1cn[nH]c1-c1ccc(-c2ccccc2)cc1 (configuration not stated)
Cc1ccc2c(CN3CCN(S(=O)(=O)/C=C/c4ccccc4)CC3)cc(=O)oc2c1
O=C1C2CCCCC2C(=O)N1Cc1ccccc1 (configuration not stated)
CC(C)C(C)N(Cc1ccc(C(=O)O)cc1)C(=O)c1ccc2ccccc2n1 (configuration not stated)
O=C(Nc1ccn(Cc2ccccc2F)n1)c1ccc(COc2ccc(Cl)cc2Cl)o1
Cn1c(CN2CCN(c3ccc(Cl)cc3)CC2)nc2ccccc21
Brc1ccc(CSc2nnc(-c3ccccn3)n2Cc2ccco2)cc1
CSc1nc(S(=O)(=O)c2ccc(C)cc2)c(Cl)s1
COc1ccc(CCNCc2cc(C)n(-c3ccc(OC)cc3)c2C)cc1
Cc1cc(C(=O)N/N=C/c2ccc([N+](=O)[O-])s2)c2ccccc2n1
Clc1ccc(-n2cc(COCc3ccccc3)nn2)cc1
COc1ccc(OC)c(S(=O)(=O)Nc2ccccc2O)c1
COc1ccc(Cl)cc1N(CC(=O)Nc1ccccc1SC)S(C)(=O)=O
CCOC(=O)/C=C/C(=O)OCC(=O)NC(c1ccccc1)c1ccccc1
Cc1onc(-c2ccccc2)c1C(=O)N/N=C/c1cccc(O)c1
C=CCc1ccc(OCC(O)CO)c(OC)c1 (configuration not stated)
NC(=O)c1ccc(NC(=O)CC23CC4CC(CC(Br)(C4)C2)C3)cc1
Cc1cccn2c(=O)nc(SCC(=O)N3N=C(c4cccs4)CC3c3ccc(F)cc3)nc12 (configuration not stated)
O=C(NNc1c(F)c(F)cc(F)c1F)c1ccc(Cl)nc1
CCOc1ccc(CN(C)CC(O)COC(c2ccc(OC)cc2)c2ccc(OC)cc2)cc1 (configuration not stated)
O=C(/C(=N/N=C/c1ccc(O)c(O)c1)c1ccccc1)c1ccccc1
Cc1ccc(Cl)c2c1=NC(=O)C=2c1[nH]c(=S)[nH]c1O
Cc1ccc(N(Cc2ccc(C(=O)Nc3ccccc3C(=O)NCc3ccco3)cc2)S(C)(=O)=O)cc1C
CC(C)=C1C2CCC1C1C(=O)N(c3nc(-c4ccccc4)c(C)s3)C(=O)C21 (configuration not stated)
COc1ccc(CCNC(=O)C2CCCN(Cc3nc(-c4ccccc4C)oc3C)C2)cc1OC (configuration not stated)
O=C1[C@@H]2Cc3c([nH]c4ccccc34)C(c3ccc([N+](=O)[O-])cc3)N2C(=O)CN1C1CC1 (some centres not stated)
CC(=O)c1ccc(N=C2C(=O)Nc3ccccc32)cc1
Cc1ccc(-c2[nH]c3ccccc3c2C(C[N+](=O)[O-])c2ccco2)cc1 (configuration not stated)
Cc1cc(Sc2nnc(N)s2)c2ccccc2n1
CC12CN(C(=S)Nc3ccccc3)CC(C)(CN(C(=S)Nc3ccccc3)C1)C2=O
COC(=O)Nc1ccc(S(=O)(=O)N2CCC(C(=O)N3CCCC(C)C3)CC2)cc1 (configuration not stated)
COc1ccccc1C(=O)NCCCNC(=O)c1ccccn1
NCCCCCc1nnc(SC/C=C/c2ccccc2)o1
COc1cc(-c2nnc(SC/C=C/c3ccccc3)n2N)cc(OC)c1OC
COc1cccc(-c2c(C(=O)N/N=C(\C)c3ccc(Cl)s3)nnn2-c2nonc2N)c1
C=C(C)Cn1c(SCC(=O)O)nnc1-c1ccc(OC)cc1
CC(=O)COc1cccc2ccc(/C=C/c3ccc(Br)s3)nc12
Cc1[nH]n(-c2ccccc2)c(=O)c1C(C[N+](=O)[O-])c1ccc(F)cc1 (configuration not stated)
C=CCn1c(C2CCCCC2)n[nH]c1=S
S=c1[nH]nc(-c2cc(-c3ccccc3)n[nH]2)n1/N=C/C(Br)=C/c1ccccc1
COc1ccc2cc(S(=O)(=O)N3CCCCC3)ccc2c1S(=O)(=O)N1CCCCC1
CCOC(=O)COc1ccc(/C=C2/SC(=Nc3ccccc3)N(Cc3cccnc3)C2=O)cc1OC
CCCCc1nnc(NC(=O)C(C)Sc2nc(C)cc(=O)[nH]2)s1 (configuration not stated)
CCn1c(CNC(C)=O)nnc1SCC(=O)c1ccc(Br)cc1
COc1ccc(C(CCNCc2ccccc2)c2ccc(F)cc2)cc1 (configuration not stated)
Nc1cnn(Cc2ccc(F)cc2)c1
CC1=CC(C)(C)Nc2ccc(OC(=O)C(Cc3ccccc3)N3C(=O)c4ccccc4C3=O)cc21 (configuration not stated)
CCOc1ncccc1C(=O)N(C)CC1COc2ccccc2O1 (configuration not stated)
O=C(CCCN1C(=O)c2cccc3cccc(c23)C1=O)Nc1ccon1
CCN(CC)CCOc1ccc(/C(=C(/Cl)c2ccccc2)c2ccccc2)cc1
CCCCN(C)C(=O)C1CCC(CNS(=O)(=O)c2ccc3c(c2)CC(C)N3C(=O)C2CC2)CC1 (configuration not stated)
Brc1ccc2c(c1)C(c1cccnc1)=NNC(c1cccs1)=N2
Cc1ccc(-n2c(C)cc(C(=O)COc3c(CO)cc(F)cc3CO)c2C)cc1C
Cc1c(NC(=O)CSc2nnc3c4ccccc4n(CCc4ccccc4)c3n2)c(=O)n(-c2ccccc2)n1C
CC(=O)Nc1ccc(N2C(=O)C3C4CC(=O)C(c5ccccc54)C3C2=O)cc1 (configuration not stated)
O=c1[nH]c(CSc2ccccn2)nc2c1oc1ccccc12
C=CCn1c(COc2ccc(CC)cc2)nnc1SC/C(O)=C(\C#N)c1nc2ccccc2[nH]1
S=C(NCCSCc1ccc(Cl)c(Cl)c1)Nc1ccccc1
O=C(CSC1=NCCN1)Nc1cccc(C(F)(F)F)c1
CC1(C)CC(=O)C2=C(C1)N1C(=C(C#N)C2c2ccc(Cl)cc2)N=C(N)c2ccccc21 (configuration not stated)
O=C(CNS(=O)(=O)c1ccc(Br)s1)NCc1ccccc1
Cc1ccc(CNC(=O)Cn2ccc3ccccc3c2=O)o1
CNC(=O)N(O)C1N(/N=C/c2c(F)cccc2Cl)C(=S)SC1(C)C (configuration not stated)
FC(F)(F)c1ccc(Sc2nnc(-c3cccs3)n2CC2CCCO2)nc1 (configuration not stated)
Clc1ccc(CCNc2nc3ccccc3n3nnnc23)cc1
O=C(Nc1cccc(Cl)c1)N1CCC(CO)(CCOc2ccccc2)CC1
COc1ccc(/C=C/C(=O)c2ccc(O)cc2)cc1COc1ccc(F)cc1
Oc1cc(-c2ccccc2)c2ccccc2c1
Cc1nc2cc3nc(C(F)(F)F)[nH]c3cc2[nH]1
COc1ccccc1CCC(=O)OCC(=O)Nc1c(Br)cc(C)cc1Br
O=C(NCCc1ccc(O)c(O)c1)C1COc2ccccc2O1 (configuration not stated)
CC(NC(=O)c1ccc(C(C)(C)C)cc1)C(c1cccs1)N1CCOCC1 (configuration not stated)
CCNC(=O)C(=O)NCc1ccncc1
CCn1cnc2c1c(=O)n(Cc1nnc3n1-c1ccccc1SC3)c(=O)n2Cc1ccccc1
N#Cc1cc(Cl)c(NCC2CCCO2)cc1C#N (configuration not stated)
Cc1ccc(S(=O)(=O)NNC(=O)c2sc3nc(C)cc(C)c3c2-n2cccc2)cc1
Clc1ccc(CO/N=C/c2c(-c3ccccc3)nc3n2CCS3)c(Cl)c1
Cc1ccc(-c2nc3ccccc3[nH]2)cc1NC(=O)c1ccc2c(c1)OCO2
COc1cccc(NC=C2C(=O)OC3(CCCCC3)OC2=O)c1
Cc1sc2nc(CSc3cccc(C(F)(F)F)c3)[nH]c(=O)c2c1C
COc1ccc(N2C(=O)CC(Sc3nnnn3-c3ccc(F)cc3)C2=O)cc1 (configuration not stated)
CC(C(=O)Nc1ccccc1Br)N1c2cccc3cccc(c23)S1(=O)=O (configuration not stated)
CC(=O)c1ccc(N2CCN(C(=O)c3n[nH]c4ccccc34)CC2)cc1
Cc1ccc(C(=O)Cn2nnc(-c3ccccc3-n3cnnn3)n2)cc1
COc1ccccc1NC(=O)C1=C(C)NC2=C(C(=O)CC(c3ccc(OC)c(OC)c3)C2)C1c1coc2ccccc2c1=O (configuration not stated)
Cc1ccc(S(=O)(=O)N(C)c2ccc(C)c([N+](=O)[O-])c2)cc1
CCOC(=O)C1=C(C)Nc2nc3ccccc3n2C1c1ccncc1 (configuration not stated)
COc1ccc(NC(=O)C(NCC(C)C)c2ccccc2)cc1Cl (configuration not stated)
O=S(=O)(c1ccc(-n2cnnn2)cc1)N1CCNCC1
CCCCCCCCCCCC(=O)c1c(O)cccc1O
